Measured values taken from ChEMBL document CHEMBL3433997, “St. Jude Leishmania screening dataset” (2016).

Target: Hexose transporter 1 (Plasmodium falciparum) (UniProt O97467)
Assay: ST_JUDE_LEISH: Cytotoxicity at 2uM final concentration against transgenic Leishmania Mexicana promastigotes LmPfHT that are glucose transport deficient and complemented with the Plasmodium falciparum hexose transporter. Activity is measured by DNA content using SYBR green in vitro
Format: functional

Structure (SMILES) | inhibition
O=C(/C=C/c1ccc(Cl)c(Cl)c1)NCCCCCN1CCC(n2c(=O)[nH]c3ccccc32)CC1 | 7.32%
CCc1ccc(N2C(=O)C3C(Cc4ccc(OC(C)(C)C)cc4)NC4(C(=O)N(Cc5ccccc5)c5ccc(F)cc54)C3C2=O)cc1 (stereo unspecified) | -0.02%
Cc1nc(-c2nc(NCc3ccccn3)ncc2-c2ccsc2)sc1C | 5.22%
COc1cccc(O)c1CN1CCC2(CCCN(Cc3ccc(F)cc3)C2)C1 (stereo unspecified) | 2.73%
O=C(Nc1ccc(OC2CCN(Cc3ccsc3)C2)c(Cl)c1)c1ccc(F)cc1 (stereo unspecified) | 0.51%
Nc1ncc(-c2ccccc2)cc1-c1cccc2ncccc12 | 9.12%
CCN(CCN(C)C)Cc1ccc(-c2ccc(NS(=O)(=O)c3cccc(Cl)c3)cc2)cc1 | 0.64%
Fc1ccc(OC2CN(c3nccc(NCc4ccccc4Cl)n3)C2)cc1 | 2.84%
CCCCNCc1ccc(-c2nc(CN(CCCN3CCN(C)CC3)C(=O)Nc3cccc(Cl)c3)cs2)cc1 | 9.93%
COc1cc(F)c2ncc(Cl)c(CCN3CCC(NCc4ccc5c(c4)NC(=O)CO5)CC3)c2c1 | 7.51%
CCN1CCN(c2cc(C)c3cc(NC(=O)c4ccc(Br)o4)ccc3n2)CC1 | 6.62%
COc1cc(CN2CCC(NC(=O)[C@H](Cc3ccccc3)NC(=O)Nc3ccc(Oc4ccccc4)cc3)C2)ccc1O (stereo partly specified) | 1.77%
O=C(NC(NC(=S)Nc1ccc([N+](=O)[O-])cc1)C(Cl)(Cl)Cl)c1cccc(Cl)c1 (stereo unspecified) | -1.54%
CC(C)CNCc1ccc(-c2ccc(CN(CCCN3CCN(C)CC3)C(=O)CCC3CCCC3)cc2)cc1 | 52%
O=C(Nc1ccc(-c2cccc(-c3nc4ccccc4[nH]3)c2)cc1)Nc1ccc(Cl)c(Cl)c1 | 0.83%
Cc1cc(NCc2ccc(F)cc2)nc2cc(O)ccc12 | 3.64%
Nc1ncc(OC2CCCCC2)c(N)n1 | 0.87%
CC(=O)N1N=C(c2ccc(Cl)cc2)Sc2c1nc(-c1ccccc1)n2C(C)=O | 1.84%
Cc1cc(N2CCOCC2)nc(Nc2ccc(NC(=O)Nc3ccc(F)cc3)cc2)n1 | -2.91%
Cc1cc2c(cc1Cl)N(C(=O)Nc1cc(F)cc(-c3cncnc3)c1)CC2 | 5%
COc1ccc(CNC2CCN(c3ccc(NC(=O)c4cccc(Cl)c4)cc3)CC2)cc1OC | 1.47%
CCOc1ccc2c(N/N=C/c3cccc([N+](=O)[O-])c3)cc(C)nc2c1 | 4.85%
CC1(C)N=C(N)N=C(N)N1CCc1ccccc1 | 7.56%
COc1ccc(Cl)cc1N1CCN(CCCNC(=O)c2ccc(-c3nc4cc(Cl)c(F)cc4[nH]3)s2)CC1 | 5.41%
CCc1cn2c3c(cc(C(=O)N[C@@H](Cc4cc(F)cc(F)c4)[C@H](O)CNC4CC4)cc13)N(C)S(=O)(=O)CC2 | 2.48%
CCNc1cc(C(=O)N[C@@H](Cc2ccccc2)[C@H](O)CNC(CC)c2cccc(Cl)c2)cc(N2CCCC2=O)c1 (stereo partly specified) | -0.75%

Target: Glucose transporter (Leishmania mexicana) (UniProt O61059)
Assay: ST_JUDE_LEISH: Cytotoxicity at 2uM final concentration against transgenic Leishmania Mexicana promastigotes LmGT2 that are glucose transport deficient and complemented with the L. Mexicana glucose transporter 2. Activity is measured by DNA content using SYBR green in vitro
Format: functional

Structure (SMILES) | inhibition
NC1CCN(Cc2ccc(-c3ccc(-c4nc5cc(F)ccc5[nH]4)cc3)cc2)C1 (stereo unspecified) | -0.01%
OCCN1CCN(Cc2cccc(-c3ccc(-c4nc5cc(C(F)(F)F)ccc5[nH]4)s3)c2)CC1 | 0.82%
CCCN(C(=O)c1ccccc1C)c1nnc(-c2ccccc2C)s1 | -3.1%
C=CCN1C(=O)c2[nH]nc(-c3cc(C)c(C)cc3O)c2C1c1cccc(Br)c1 (stereo unspecified) | 1.27%
CN1CCN(Cc2c(O)ccc3c(=O)c(Oc4ccc(C(C)(C)C)cc4)c(C(F)(F)F)oc23)CC1 | 46.6%
CCN1CCC(N(CCCCCCc2ccc(C(F)(F)F)cc2)C(=O)Cn2c(CCc3cccc(F)c3F)cc(=O)c3ccccc32)CC1 | 2.53%
COc1cc(-c2[nH]c(-c3ccc(OCCN(C)C)cc3)cc2-c2ccncc2)ccc1Cl | 1.76%
CN(C)C=Nc1ccc(OCCCCCCOc2ccc(N=CN(C)C)cc2)cc1 | 2.37%
O=C(/C=C/c1ccc(Cl)c(Cl)c1)NCCCCCN1CCN(C(=O)Nc2ccc(OC(F)F)cc2)CC1 | -2.1%
COc1cc(NC(=O)/C=C/c2cccc3cc[nH]c23)ccc1OCCN(C(C)C)C(C)C | -2.66%
CN1CCCCC1CCc1cc(C(=O)Nc2ccc(-c3ccc(O)cc3)cc2)ccc1O (stereo unspecified) | -0.5%
Nc1ccc(-c2nc3cc(Oc4ccc5[nH]c(-c6ccc(N)cc6)nc5c4)ccc3[nH]2)cc1 | -0.55%
CON=Cc1ccn(-c2ccc(O)c3c2C[C@H]2C[C@H]4[C@H](N(C)C)C(O)=C(C(N)=O)C(=O)[C@@]4(O)C(O)=C2C3=O)c1 | 4.92%
COc1cc(-c2nc(-c3ccc([N+](=O)[O-])cc3)c(-c3ccccc3)[nH]2)cc(OC)c1O | 5.26%
O=C(/C=C/c1ccc(Cl)c(Cl)c1)NCCCCCN1CCC(n2c(=O)[nH]c3ccccc32)CC1 | 7.73%
CCc1ccc(N2C(=O)C3C(Cc4ccc(OC(C)(C)C)cc4)NC4(C(=O)N(Cc5ccccc5)c5ccc(F)cc54)C3C2=O)cc1 (stereo unspecified) | -1.06%
Cc1nc(-c2nc(NCc3ccccn3)ncc2-c2ccsc2)sc1C | 5.82%
COc1cccc(O)c1CN1CCC2(CCCN(Cc3ccc(F)cc3)C2)C1 (stereo unspecified) | -0.21%
O=C(Nc1ccc(OC2CCN(Cc3ccsc3)C2)c(Cl)c1)c1ccc(F)cc1 (stereo unspecified) | 0.32%
Nc1ncc(-c2ccccc2)cc1-c1cccc2ncccc12 | 6.36%

Structure (SMILES) | inhibition
CCN(CCN(C)C)Cc1ccc(-c2ccc(NS(=O)(=O)c3cccc(Cl)c3)cc2)cc1 | -1.5%
Fc1ccc(OC2CN(c3nccc(NCc4ccccc4Cl)n3)C2)cc1 | -0.6%
CCCCNCc1ccc(-c2nc(CN(CCCN3CCN(C)CC3)C(=O)Nc3cccc(Cl)c3)cs2)cc1 | 5.61%
COc1cc(F)c2ncc(Cl)c(CCN3CCC(NCc4ccc5c(c4)NC(=O)CO5)CC3)c2c1 | 2.39%
CCN1CCN(c2cc(C)c3cc(NC(=O)c4ccc(Br)o4)ccc3n2)CC1 | 8.17%
COc1cc(CN2CCC(NC(=O)[C@H](Cc3ccccc3)NC(=O)Nc3ccc(Oc4ccccc4)cc3)C2)ccc1O (stereo partly specified) | -3.37%
O=C(NC(NC(=S)Nc1ccc([N+](=O)[O-])cc1)C(Cl)(Cl)Cl)c1cccc(Cl)c1 (stereo unspecified) | -0.06%
CC(C)CNCc1ccc(-c2ccc(CN(CCCN3CCN(C)CC3)C(=O)CCC3CCCC3)cc2)cc1 | 3.97%
O=C(Nc1ccc(-c2cccc(-c3nc4ccccc4[nH]3)c2)cc1)Nc1ccc(Cl)c(Cl)c1 | 0.9%
Cc1cc(NCc2ccc(F)cc2)nc2cc(O)ccc12 | 1.59%
Nc1ncc(OC2CCCCC2)c(N)n1 | -1.09%
CC(=O)N1N=C(c2ccc(Cl)cc2)Sc2c1nc(-c1ccccc1)n2C(C)=O | 2.48%
Cc1cc(N2CCOCC2)nc(Nc2ccc(NC(=O)Nc3ccc(F)cc3)cc2)n1 | 1.66%
Cc1cc2c(cc1Cl)N(C(=O)Nc1cc(F)cc(-c3cncnc3)c1)CC2 | 2.7%
COc1ccc(CNC2CCN(c3ccc(NC(=O)c4cccc(Cl)c4)cc3)CC2)cc1OC | 0.61%
CCOc1ccc2c(N/N=C/c3cccc([N+](=O)[O-])c3)cc(C)nc2c1 | 4.14%
CC1(C)N=C(N)N=C(N)N1CCc1ccccc1 | 8.45%
COc1ccc(Cl)cc1N1CCN(CCCNC(=O)c2ccc(-c3nc4cc(Cl)c(F)cc4[nH]3)s2)CC1 | 2.06%
CCc1cn2c3c(cc(C(=O)N[C@@H](Cc4cc(F)cc(F)c4)[C@H](O)CNC4CC4)cc13)N(C)S(=O)(=O)CC2 | 3.48%
CCNc1cc(C(=O)N[C@@H](Cc2ccccc2)[C@H](O)CNC(CC)c2cccc(Cl)c2)cc(N2CCCC2=O)c1 (stereo partly specified) | 3.68%
